Activity calls are given as the source filed them.
Experiments:
[1] = system: PRMT1 (protein arginine N-methyltransferase 1); experiment: small molecules binding arginine methyltransferase PRMT1 – biochemical, small-molecule microarray, 635 nm fluorescence, primary screen (AID 1088); settings: higher = more signal;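 further: binding of Prmt1 protein to compounds spotted on small-molecule microarray slides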
[2] = growth effects on S. cerevisiae YJM789 – YJM789 clinical isolate, OD600, 24 h, basal, primary screen (AID 1089); settings: higher = more signal, called active from +8 up or from −8 down;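 further: growth of clinical yeast isolate S. cerevisiae YJM 789 seeded 1000 cells per well; test concentration not given here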
[3] = S. pombe growth modifiers, basal conditions – strain 972, OD600, 24 h, no modulator, primary screen (AID 1090);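 further: basal condition with compound alone and no growth modifier present; test concentration not given here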; settings: S. pombe 972 growth, higher = more signal, called active from +8 up or from −8 down
[4] = budding yeast growth modifiers under rapamycin – strain BY4716, OD600, 96 h, primary screen (AID 1091); further: test concentration not given here; settings: S. cerevisiae BY4716 + rapamycin, higher = more signal, called active from +8 up or from −8 down
[5] = molecular target: Torsin-1A-interacting protein 2 (Homo sapiens) (UniProt Q8NFQ8); experiment: small molecules binding lysate-expressed LULL1 – cell lysate, human LULL1 lysate, 635/667 nm fluorescence, primary screen (AID 1092); settings: small-molecule microarray, hLULL1 lysate binding, 635 nm fluorescence; higher = more signal;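 further: probe is lysate of COS7 cells overexpressing human LULL1; score merges per-feature 667 nm fluorescence with signal-to-noise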
Torsin-1A-interacting protein 2 (Homo sapiens), sequence (Q8NFQ8 whole entry, looked up): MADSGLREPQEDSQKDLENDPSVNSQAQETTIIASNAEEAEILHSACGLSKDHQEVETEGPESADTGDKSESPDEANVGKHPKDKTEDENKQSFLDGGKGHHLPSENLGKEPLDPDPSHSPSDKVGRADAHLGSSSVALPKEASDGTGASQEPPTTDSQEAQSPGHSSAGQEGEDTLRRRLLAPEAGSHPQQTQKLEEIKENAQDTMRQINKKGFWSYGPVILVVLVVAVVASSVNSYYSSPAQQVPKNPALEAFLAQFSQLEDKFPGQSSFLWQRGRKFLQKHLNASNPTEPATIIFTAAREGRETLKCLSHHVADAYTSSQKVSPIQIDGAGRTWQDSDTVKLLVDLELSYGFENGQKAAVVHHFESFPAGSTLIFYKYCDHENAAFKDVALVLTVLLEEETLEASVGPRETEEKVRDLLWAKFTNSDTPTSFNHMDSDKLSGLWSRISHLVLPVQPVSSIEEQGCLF

[6] = optical density change of DRC41 E. coli – strain DRC41, OD650, 24 h, E. coli filamentation project, primary screen (AID 1093);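 further: MC1000 strain lacking acrAB efflux and sulA so SOS filamentation is blocked; test concentration not given here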; settings: E. coli DRC41 growth, higher = more signal, called active from +8 up or from −8 down
[7] = probe aLefty2 binding to arrayed compounds – biochemical, biotinylated probe, 635/667 nm fluorescence, primary screen (AID 1094); settings: small-molecule microarray, higher = more signal;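 further: score merges spot fluorescence near 667 nm with spot signal-to-noise ratio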
[8] = system: Noggin (protein binding on small-molecule microarray); experiment: small molecules binding Noggin protein – biochemical, 635/667 nm fluorescence, primary screen (AID 1095); settings: 635 nm fluorescence, higher = more signal;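 further: score merges 667 nm feature fluorescence with signal to noise over triplicate slides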
[9] = molecular target: Neurogenic locus notch homolog protein 3 (Homo sapiens) (UniProt Q9UM47); experiment: small molecules binding NOTCH3 protein – biochemical, 635/667 nm fluorescence, primary screen (AID 1096); settings: small-molecule microarray, 635 nm fluorescence, higher = more signal
Neurogenic locus notch homolog protein 3 (Homo sapiens), sequence (Q9UM47 whole entry, looked up): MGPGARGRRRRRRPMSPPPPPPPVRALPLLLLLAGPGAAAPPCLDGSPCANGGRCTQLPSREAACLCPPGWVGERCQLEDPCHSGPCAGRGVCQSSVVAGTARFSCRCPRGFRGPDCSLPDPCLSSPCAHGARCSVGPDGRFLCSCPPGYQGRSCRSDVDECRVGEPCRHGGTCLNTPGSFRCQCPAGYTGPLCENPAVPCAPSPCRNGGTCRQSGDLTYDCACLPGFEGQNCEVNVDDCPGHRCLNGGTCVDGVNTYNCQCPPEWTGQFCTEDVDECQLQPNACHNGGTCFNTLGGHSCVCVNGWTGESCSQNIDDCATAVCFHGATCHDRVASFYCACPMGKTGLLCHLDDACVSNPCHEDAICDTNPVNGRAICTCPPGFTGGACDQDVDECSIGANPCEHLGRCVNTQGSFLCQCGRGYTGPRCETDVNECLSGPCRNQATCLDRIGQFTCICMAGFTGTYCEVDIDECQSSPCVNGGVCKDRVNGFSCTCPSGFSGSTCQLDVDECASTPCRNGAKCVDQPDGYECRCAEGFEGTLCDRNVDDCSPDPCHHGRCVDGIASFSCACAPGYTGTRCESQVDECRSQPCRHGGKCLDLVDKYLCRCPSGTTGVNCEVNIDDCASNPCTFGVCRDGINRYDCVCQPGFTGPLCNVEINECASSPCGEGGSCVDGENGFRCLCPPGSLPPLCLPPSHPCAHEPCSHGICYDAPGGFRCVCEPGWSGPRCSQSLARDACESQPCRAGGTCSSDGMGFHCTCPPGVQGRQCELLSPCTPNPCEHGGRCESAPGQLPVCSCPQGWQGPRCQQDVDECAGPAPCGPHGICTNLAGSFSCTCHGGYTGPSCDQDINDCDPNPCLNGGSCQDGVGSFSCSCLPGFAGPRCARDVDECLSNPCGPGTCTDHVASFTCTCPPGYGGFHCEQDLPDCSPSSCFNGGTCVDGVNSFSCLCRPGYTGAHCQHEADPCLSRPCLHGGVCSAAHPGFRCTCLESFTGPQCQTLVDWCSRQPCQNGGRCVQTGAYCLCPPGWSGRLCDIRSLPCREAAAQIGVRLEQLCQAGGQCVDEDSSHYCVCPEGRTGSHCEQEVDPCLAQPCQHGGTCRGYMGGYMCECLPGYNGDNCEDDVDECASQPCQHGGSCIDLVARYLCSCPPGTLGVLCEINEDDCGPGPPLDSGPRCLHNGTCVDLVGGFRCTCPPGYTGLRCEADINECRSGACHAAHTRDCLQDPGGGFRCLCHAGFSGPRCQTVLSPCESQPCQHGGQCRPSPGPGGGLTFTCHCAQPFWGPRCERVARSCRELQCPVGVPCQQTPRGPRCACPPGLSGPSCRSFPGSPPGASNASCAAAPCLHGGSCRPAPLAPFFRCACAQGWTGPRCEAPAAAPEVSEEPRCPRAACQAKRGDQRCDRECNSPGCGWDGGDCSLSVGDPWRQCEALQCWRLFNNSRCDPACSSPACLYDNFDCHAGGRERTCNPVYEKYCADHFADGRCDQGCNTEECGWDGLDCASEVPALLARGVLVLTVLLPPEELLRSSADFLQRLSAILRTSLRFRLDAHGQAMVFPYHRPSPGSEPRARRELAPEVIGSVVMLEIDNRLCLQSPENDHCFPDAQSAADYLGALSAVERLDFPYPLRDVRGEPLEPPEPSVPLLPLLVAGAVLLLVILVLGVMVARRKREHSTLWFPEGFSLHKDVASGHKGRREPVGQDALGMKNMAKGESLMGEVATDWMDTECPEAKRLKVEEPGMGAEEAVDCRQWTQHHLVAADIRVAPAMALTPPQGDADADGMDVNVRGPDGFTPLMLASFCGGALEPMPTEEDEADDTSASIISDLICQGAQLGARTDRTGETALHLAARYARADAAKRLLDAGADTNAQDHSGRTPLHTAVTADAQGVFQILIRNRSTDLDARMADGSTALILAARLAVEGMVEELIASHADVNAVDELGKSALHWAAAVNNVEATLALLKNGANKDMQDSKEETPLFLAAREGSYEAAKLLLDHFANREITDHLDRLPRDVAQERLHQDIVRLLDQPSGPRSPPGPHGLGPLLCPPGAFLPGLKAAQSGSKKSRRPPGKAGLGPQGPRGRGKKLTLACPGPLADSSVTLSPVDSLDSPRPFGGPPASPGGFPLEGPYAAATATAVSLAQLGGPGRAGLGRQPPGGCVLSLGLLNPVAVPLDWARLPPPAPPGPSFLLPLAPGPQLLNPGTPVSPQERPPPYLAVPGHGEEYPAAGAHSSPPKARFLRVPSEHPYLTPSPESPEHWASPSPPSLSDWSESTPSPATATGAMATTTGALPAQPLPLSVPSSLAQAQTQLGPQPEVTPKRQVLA

[10] = probe aEGFR binding to arrayed compounds – biochemical, biotinylated probe, 635/667 nm fluorescence, primary screen (AID 1097); settings: small-molecule microarray, higher = more signal;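 further: probe is a biotinylated anti-EGFR antibody binding compounds printed on slides; score combines fluorescence near 667 nm and signal to noise of each spot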
[11] = system: Plasmodium falciparum Sir2 (PF13_0152, Sir2A); experiment: Plasmodium falciparum Sir2A binding compounds – biochemical, small-molecule microarray, 635 nm fluorescence, primary screen (AID 1098); settings: fluorescence 635 nm, higher = more signal;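 further: score merges spot fluorescence intensity with its signal-to-noise ratio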
[12] = probe aDKK1 binding to arrayed compounds – biochemical, biotinylated probe, 635/667 nm fluorescence, primary screen (AID 1099); settings: small-molecule microarray, higher = more signal;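 further: score merges 667nm spot fluorescence with signal to noise across triplicate slides; reference of the scale not given here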
[13] = probe aCHRDL2 binding to arrayed compounds – biochemical, biotinylated probe, 635/667 nm fluorescence, primary screen (AID 1100); settings: small-molecule microarray, higher = more signal
[14] = change in splice reporter luminescence, either direction, cell-based, HEK293, spliceosome inhibition project, primary screen (AID 1101); settings: HEK293 splicing luciferase reporter, 24 h, higher = more signal, called active from +8 up or from −8 down;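 further: HEK293 cells carrying a splicing-competent luciferase reporter gene; test concentration not given here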
[15] = molecular target: Fibroblast growth factor 10 (Homo sapiens) (UniProt O15520); experiment: compounds binding fibroblast growth factor 10 – biochemical, small-molecule microarray, 635 nm fluorescence, primary screen (AID 1102); settings: FGF10 binding, fluorescence 635 nm, higher = more signal
Fibroblast growth factor 10 (Homo sapiens), sequence (O15520 whole entry, looked up): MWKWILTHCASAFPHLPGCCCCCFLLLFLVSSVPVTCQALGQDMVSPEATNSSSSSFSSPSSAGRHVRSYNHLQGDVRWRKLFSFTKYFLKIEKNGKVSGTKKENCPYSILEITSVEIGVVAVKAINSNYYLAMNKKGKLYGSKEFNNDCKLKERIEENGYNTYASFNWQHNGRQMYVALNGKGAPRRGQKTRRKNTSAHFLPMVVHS

[16] = system: glycogen synthase kinase-3 (GSK3A per assay name; protocol says GSK3B); experiment: compounds binding glycogen synthase kinase-3 – biochemical, small-molecule microarray, 635 nm fluorescence, GSK3A, primary screen (AID 1103); settings: fluorescence 635 nm, higher = more signal; further: the record names both GSK3A and GSK3B
[17] = molecular target: Epidermal growth factor receptor (Homo sapiens) (UniProt P00533); experiment: compounds binding epidermal growth factor receptor – biochemical, small-molecule microarray, 635 nm fluorescence, primary screen (AID 1104); settings: EGFR binding, higher = more signal;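 further: score merges 667 nm emission intensity with spot signal to noise over triplicate slides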
Epidermal growth factor receptor (Homo sapiens), sequence (P00533 whole entry, looked up): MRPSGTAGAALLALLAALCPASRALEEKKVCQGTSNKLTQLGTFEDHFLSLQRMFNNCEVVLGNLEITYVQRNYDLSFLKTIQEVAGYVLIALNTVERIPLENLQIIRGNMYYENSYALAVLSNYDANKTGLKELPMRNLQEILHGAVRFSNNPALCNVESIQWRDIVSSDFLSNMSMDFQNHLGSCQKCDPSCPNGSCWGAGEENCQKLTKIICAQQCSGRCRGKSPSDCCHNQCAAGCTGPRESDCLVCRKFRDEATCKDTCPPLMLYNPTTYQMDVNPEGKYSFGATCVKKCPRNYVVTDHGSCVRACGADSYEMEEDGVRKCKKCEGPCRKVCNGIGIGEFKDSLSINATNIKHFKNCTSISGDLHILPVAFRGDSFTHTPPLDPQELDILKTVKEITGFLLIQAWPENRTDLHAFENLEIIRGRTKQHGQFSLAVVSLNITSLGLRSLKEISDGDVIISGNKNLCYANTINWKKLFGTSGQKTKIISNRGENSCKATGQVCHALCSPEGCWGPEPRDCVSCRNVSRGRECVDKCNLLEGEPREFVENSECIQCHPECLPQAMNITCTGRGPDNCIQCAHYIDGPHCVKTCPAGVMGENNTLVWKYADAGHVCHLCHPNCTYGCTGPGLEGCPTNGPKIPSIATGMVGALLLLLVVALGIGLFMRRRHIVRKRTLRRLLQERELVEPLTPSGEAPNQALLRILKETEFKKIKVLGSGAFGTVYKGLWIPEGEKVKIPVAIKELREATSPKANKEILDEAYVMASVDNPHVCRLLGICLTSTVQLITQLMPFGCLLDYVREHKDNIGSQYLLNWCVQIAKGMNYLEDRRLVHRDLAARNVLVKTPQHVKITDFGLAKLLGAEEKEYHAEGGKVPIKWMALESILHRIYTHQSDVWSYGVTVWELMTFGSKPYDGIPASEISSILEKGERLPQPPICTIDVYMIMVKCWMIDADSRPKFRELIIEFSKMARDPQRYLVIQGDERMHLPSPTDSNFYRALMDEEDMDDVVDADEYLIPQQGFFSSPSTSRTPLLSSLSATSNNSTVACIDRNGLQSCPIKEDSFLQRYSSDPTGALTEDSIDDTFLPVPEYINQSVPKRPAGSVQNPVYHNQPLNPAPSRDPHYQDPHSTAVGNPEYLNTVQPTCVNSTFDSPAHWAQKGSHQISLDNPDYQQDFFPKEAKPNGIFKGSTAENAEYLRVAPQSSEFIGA

[18] = molecular target: Follistatin-related protein 3 (Homo sapiens) (UniProt O95633); experiment: compounds binding follistatin-related protein 3 – biochemical, small-molecule microarray, 635 nm fluorescence, primary screen (AID 1105); settings: FSTL3 binding, higher = more signal;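 further: score merges emission near 667 nm and signal to noise per printed spot across three slides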
Follistatin-related protein 3 (Homo sapiens), sequence (O95633 whole entry, looked up): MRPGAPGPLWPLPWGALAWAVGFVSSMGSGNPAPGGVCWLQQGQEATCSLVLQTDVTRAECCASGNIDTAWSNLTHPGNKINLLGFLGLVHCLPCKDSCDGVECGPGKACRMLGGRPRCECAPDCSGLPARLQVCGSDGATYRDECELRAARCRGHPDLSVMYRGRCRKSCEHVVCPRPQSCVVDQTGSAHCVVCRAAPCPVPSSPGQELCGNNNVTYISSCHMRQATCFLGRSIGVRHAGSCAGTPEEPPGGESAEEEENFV

[19] = molecular target: Dickkopf-related protein 1 (Homo sapiens) (UniProt O94907); experiment: small molecules binding DKK1 protein – biochemical, small-molecule microarray, 635 nm fluorescence scan, primary screen (AID 1106); settings: higher = more signal;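 further: score merges emission near 667 nm with signal to noise over three replicate slides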
Dickkopf-related protein 1 (Homo sapiens), sequence (O94907 whole entry, looked up): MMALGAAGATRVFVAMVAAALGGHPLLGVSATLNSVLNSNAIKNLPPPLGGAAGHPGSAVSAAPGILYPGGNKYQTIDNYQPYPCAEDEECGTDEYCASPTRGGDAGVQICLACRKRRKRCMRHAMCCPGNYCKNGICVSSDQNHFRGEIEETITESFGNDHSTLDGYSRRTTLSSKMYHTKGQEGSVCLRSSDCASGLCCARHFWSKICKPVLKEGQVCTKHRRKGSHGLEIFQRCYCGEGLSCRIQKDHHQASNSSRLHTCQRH

[20] = system: Inhibin beta A chain (activin A); experiment: small molecules binding activin A – biochemical, small-molecule microarray, 635 nm fluorescence scan, primary screen (AID 1107); settings: INHBA, higher = more signal;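 further: mouse activin A protein probed at 4.33 µg/mL on printed slides; score merges bound-protein fluorescence near 667 nm with spot signal-to-noise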

SMILES	composite z-score [1]	z-score [2]	z-score [3]	z-score [4]	composite z-score [5]	z-score [6]	composite z-score [7]	composite z-score [8]	composite z-score [9]	composite z-score [10]	composite z-score [11]	composite z-score [12]	composite z-score [13]	z-score [14]	composite z-score [15]	composite z-score [16]	composite z-score [17]	composite z-score [18]	composite z-score [19]	composite z-score [20]
O=C1NC(=O)C2C1C=CC(C(O)C1CCCCC1)N2Nc1ccccn1 (stereo not given)	0.327	0.459 (inactive)	0.633 (inactive)	0.117 (inactive)	2.43	-1.5 (inactive)	0.0078	-0.401	0.492	-0.104	0.488	0.174	0.279	1.31 (inactive)	0.355	-0.133	0.391	0.402	0.254	1.26
O=C1OC[C@@H](c2ccccc2)n2cc(/C=C/c3ccccc3)cc21	-0.329	-0.154 (inactive)	-2.68 (inactive)	0.614 (inactive)	-0.0278	1.45 (inactive)	-0.0042	-0.364	-0.0623	-0.108	0.753	-0.222	0.0504	-1.55 (inactive)	-0.256	-0.678	-0.609	-0.513	-0.161	0.0778
C=CCC(OC(C)=O)[C@@H]1[C@@H](N(Cc2ccc(-c3ccccc3)cc2)C(=O)Cc2ccc(OC)cc2)c2cc(OCCCO)ccc2N1C(=O)Cc1ccc(OC)cc1 (stereo not given in full)	0.622	-0.0563 (inactive)	0.68 (inactive)	-0.753 (inactive)	0.436	-0.553 (inactive)	0.0717	-0.19	-0.209	0.0101	-0.214	0.642	0.327	-0.581 (inactive)	0.0842	-0.0794	-0.0897	-0.147	-0.191	1.59
COCCOC(=O)N1C(=O)[C@@]2(c3cc(C#CCCO)ccc31)[C@H](c1ccc(O)cc1)N1[C@H](c3ccccc3)[C@H](c3ccccc3)OC(=O)[C@H]1[C@@H]2C(=O)NC[C@H](O)c1ccccc1	1.53	1.08 (inactive)	0.933 (inactive)	3.26 (inactive)	2.15	1.76 (inactive)	-0.195	0.697	1.03	-0.103	1.16	-0.0668	-0.0755	0.49 (inactive)	0.758	0.733	0.0103	0.491	0.143	0.48
O=C1O[C@H](c2ccccc2)[C@H](c2ccccc2)N2[C@H]1[C@@H](C(=O)O)[C@]1(C(=O)Nc3ccc(C#CC4(O)CCCCCC4)cc31)[C@H]2c1ccccc1OCCO	1.56	2.68 (inactive)	-0.155 (inactive)	0.247 (inactive)	2.27	1.47 (inactive)	0.366	0.621	1.11	0.494	1.5	0.0035	-0.351	-0.767 (inactive)	1.02	1.29	0.24	0.69	0.195	0.745
[N-]=[N+]=NCc1ccccc1[C@H]1OC(c2ccc(OCCCO)cc2)=N[C@@]1(CCS(=O)(=O)c1ccccc1)C(=O)NCCN1CCOCC1	1.56	0.917 (inactive)	0.306 (inactive)	1.27 (inactive)	3.5	-0.0501 (inactive)	0.181	0.0038	1.06	0.214	1.51	0.667	1.12	-0.757 (inactive)	1.38	0.844	0.135	0.698	0.0689	0.914
COc1ccc([Si](C)(C)[C@H]2[C@H](CC(=O)N3CCC[C@H]3CO)O[C@@]3(C(=O)N(Cc4cccc(N5CCCCC5=O)c4)c4ccccc43)[C@@H]2C)cc1	1.52	-0.439 (inactive)	0.294 (inactive)	-1.23 (inactive)	1.98	0.561 (inactive)	-0.174	1.23	1.09	-0.139	1.01	-0.297	-0.441	1.06 (inactive)	1.3	1.21	0.532	1.26	0.823	0.248
CS(=O)(=O)CCOC(=O)C1=CC(CCCO)=CC(C2CC2)N(Cc2sc3ccccc3c2Cl)C=C1C(=O)OCCS(C)(=O)=O (stereo not given)	1.13	-0.853 (inactive)	-5.1 (inactive)	-1.47 (inactive)	3.09	0.189 (inactive)	0.247	0.482	1.09	0.0432	1.38	0.33	0.669	0.385 (inactive)	0.705	0.838	-0.0062	0.856	0.018	1.36
CN1C(=O)C2C=CC(C(O)c3ccc([N+](=O)[O-])cc3)N(Nc3ccccc3)C2C1=O (stereo not given)	1.38	0.439 (inactive)	-0.184 (inactive)	0.315 (inactive)	3.25	-1.69 (inactive)	0.222	-0.0487	1.03	0.0089	1.25	0.279	0.998	0.293 (inactive)	0.898	0.895	0.0754	1.01	-0.157	0.905
COc1ccc([Si](C)(C)[C@H]2[C@H](CC(=O)N(CCO)Cc3ccccc3)O[C@@]3(C(=O)N(c4ccccc4)c4ccccc43)[C@@H]2C)cc1	1.51	1.48 (inactive)	0.656 (inactive)	3.73 (inactive)	1.79	-0.366 (inactive)	-0.11	1.3	1.11	-0.13	0.717	-0.202	-0.0698	-1.5 (inactive)	0.889	0.289	0.686	1.09	0.415	0.841
COc1cc(CO)cc(I)c1O[C@H]1C=C(C(=O)NCCO)C[C@@H](N(CCN2CCOCC2)C(=O)C2CCCO2)[C@@H]1O (stereo not given in full)	-0.15	0.383 (inactive)	-0.455 (inactive)	0.0665 (inactive)	0.206	2.54 (inactive)	-0.172	0.34	-0.204	-0.0106	0.226	-0.309	-0.521	0.0133 (inactive)	0.322	0.507	0.488	0.152	0.516	0.356
O=C1O[C@@H](c2ccccc2)[C@@H](c2ccccc2)N2[C@@H](c3ccccc3OCCO)[C@]3(C(=O)Nc4ccc(C#CC5(O)CCCCCC5)cc43)[C@@H](C(=O)N3CCCCCCC3)[C@H]12	1.53	0.834 (inactive)	-0.51 (inactive)	2.57 (inactive)	5.07	1.23 (inactive)	1.95	2.46	1	1.52	2.16	3.21	1.84	-1.3 (inactive)	1.66	1.45	2.09	1.77	2.68	1.91
COC(=O)[C@@]1(Cc2ccccc2)[C@H]2c3cc(C(=O)N(C)C)n(CCF)c3C[C@H]2CN1C(=O)c1ccccc1	0.479	0.176 (inactive)	1.18 (inactive)	0.678 (inactive)	2.21	-0.0418 (inactive)	0.534	-0.669	0.782	0.21	1.56	1.27	1.42	-1.72 (inactive)	-0.0624	0.0979	-0.469	0.0598	-1.23	-0.711
C=CCNC(=O)[C@H]1[C@@H]2C(=O)O[C@@H](c3ccccc3)[C@@H](c3ccccc3)N2[C@@H](c2ccc(O)cc2)[C@]12C(=O)Nc1ccccc12	1.05	1.14 (inactive)	0.118 (inactive)	1.37 (inactive)	2.75	1.68 (inactive)	-0.193	-0.0122	-0.537	-0.177	0.524	0.46	0.501	-0.592 (inactive)	0.28	-0.471	-0.705	-0.693	-0.101	0.169
C=C(COC)C(=O)CC[C@H](OC(C)=O)c1ccccc1OCCO	1.39	0.556 (inactive)	-2.58 (inactive)	-0.401 (inactive)	-0.323	1.32 (inactive)	-0.166	0.985	0.367	-0.262	0.858	-0.348	0.151	-0.0648 (inactive)	1.5	-0.41	-0.567	-0.262	0.0024	1.13
C=CCOC(=O)[C@H]1[C@@H]2C(=O)O[C@@H](c3ccccc3)[C@@H](c3ccccc3)N2[C@@H](c2ccc(OCCOC(=O)[C@H]3C[C@H]4C(=O)NCC(=O)N4[C@H]3c3ccc(O)cc3)cc2)[C@]12C(=O)Nc1ccccc12	1.48	1.71 (inactive)	1.61 (inactive)	4.1 (inactive)	2.58	-0.0665 (inactive)	0.0337	1.22	1.09	0.0656	1.33	0.101	0.116	0.417 (inactive)	1.28	1.3	0.756	1.23	0.974	0.511
CN(C)CCCCNC(=O)[C@H]1C[C@H]2C(=O)N[C@@H](CCCCN(C)C)C(=O)N2[C@H]1c1ccc(O)cc1	1.39	-2.61 (inactive)	-0.403 (inactive)	-1.41 (inactive)	-0.237	1.55 (inactive)	-0.192	0.774	0.343	-0.176	1.12	-0.265	-0.508	-1.73 (inactive)	0.174	-0.0777	0.821	0.592	1.16	-0.0636
CCCC[C@@H](O)C1=C(C)Cn2c(=O)n(-c3ccccc3)c(=O)n2[C@H]1CO	-0.23	-1.43 (inactive)	-1.39 (inactive)	-0.846 (inactive)	-0.249	2.53 (inactive)	-0.218	-0.0422	-0.839	-0.0517	-0.0833	-0.526	-0.487	-1 (inactive)	0.132	-0.349	0.0431	-0.265	0.0869	0.146
C=CCNC(=O)[C@@H]1[C@H]2C(=O)O[C@H](c3ccccc3)[C@H](c3ccccc3)N2[C@H](c2ccc(O)cc2)[C@@]12C(=O)Nc1ccc(C#CC3=CCCCC3)cc12	1.55	1.03 (inactive)	0.185 (inactive)	1.74 (inactive)	2.93	-0.43 (inactive)	-0.162	1.03	1.05	0.392	1.6	0.582	-0.228	-0.258 (inactive)	1.24	0.887	0.494	0.79	0.626	0.406
